The whole screen tested about 64,000 compounds, of which about 1,900 (3%) were called active. What follows is part of a selection rich in actives, with near analogues and random picks from the rest. Unmarked numbers belong to inactive results.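 The calls were made as follows: active = fluorescence rise, raw or as B-score row- and column-corrected plate score, outside the 99.7% band of its plate's samples, either direction; inactive = the rest.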

In the assay the test system is Muscarinic acetylcholine receptor M1. The assay is described as follows: M1 muscarinic receptor agonists, primary screen, CHO-M1 cells, Fluo-4 calcium, agonist mode (AID 626). The conditions noted are these: Fluo-4 calcium fluorescence, at 10 µM, stronger effect = higher value.
With `O=C(CCC(=O)OCC(F)(F)C(F)F)NCc1ccccc1`, the B-score was -1.45.
In the case of `CCN1CCCC1CNc1ncnc2c1[nH]c1ccc(F)cc12` (stereo not given) it was 0.0374; in that of `CN1CCN(S(=O)(=O)c2ccc(NC(=O)c3ccco3)cc2)CC1`, 0.741; in that of `COC(=O)c1cn(C)c2ccc(S(=O)(=O)N3CC(C)CC(C)C3)cc2c1=O` (stereo not given), -0.784.
In the case of `CN1C(=O)c2ccc(NC(=O)c3c(F)c(F)c(F)c(F)c3F)cc2C1=O` it was 4.34 (active).
With `Cc1ccccc1CN1CCN(C(=O)c2cccc(F)c2)CC1` the figure was -0.152; with `CC1=C2C(=O)OC(c3ccoc3)C2(C)CCC1` (stereo not given), -1.22.
For `O=C(NCCN1CCOCC1)c1c(F)c(F)c(F)c(F)c1F`, the B-score was 0.102.
With `CCc1nc(N2CCN(c3nc(C)cc(C)n3)CC2)c2oc3ccccc3c2n1` the figure was 0.00663.
In the case of `Cn1c(=O)[nH]c(=O)c2c1nc(NCCCn1ccnc1)n2Cc1cccc(Br)c1` it was 0.757.
Turning to `COC(=O)c1cn(-c2ccccc2)nc1-c1cccnc1`, the B-score is -1.56.
As for `CC1CCCC(C)N1CCCNC(=O)c1cc2c(=O)n(C)c3ccccc3c2n1C` (stereo not given), the B-score is 0.176.
For `O=S(=O)(CCc1nc2ccccc2o1)c1ccc(Cl)cc1`, the B-score was 0.134.
As to `CCOC(=O)[C@H]1CCC[C@@H](NS(=O)(=O)c2ccc(NC(C)=O)cc2)C1`, the B-score is -0.507.
With `CCOC(=O)C1=C(C)NC(=O)N(C(C)=O)C1c1ccc(Cl)cc1` (stereo not given) the figure was -0.0464; with `O=C(CSc1nc2ccccc2o1)N1CCN(c2ccc(Cl)cc2)CC1`, 20.1 (active); with `COc1ccc(N2CCN(C(=O)CSc3nc4cc(OC)c(OC)cc4cc3C#N)CC2)cc1`, -0.487.
In the case of `COC(=O)c1ccc(N(CC(=O)NC2CCCC2)C(=O)CNC(=O)c2ccco2)cc1` it was -0.016.
In the case of `CCOc1cc(C(=S)N2CCOCC2)ccc1O` it was 0.0946.
In the case of `CCOc1cc(C2C(C(=O)OC)=CN(C3CCCC3)C=C2C(=O)OC)cc(Br)c1O`, the B-score is -0.323.
For `Cc1ccc2oc(=O)c3cnn(CC(=O)N4CCCCCC4)c3c2c1`, the B-score is 0.0625.
With `CCOC(=O)c1c(N)c(C#N)nn1-c1ccccc1C(=O)OC` the figure was -0.00838; with `CC(C)C[C@H](NC(=O)Nc1cccc(C(F)(F)F)c1)C(=O)O`, 0.0481; with `COc1ccc(C(=O)OCC(=O)c2ccc(C)c(S(=O)(=O)N3CCOCC3)c2)cc1OC`, 11.4 (active).
Turning to `COc1ccc(NC(=O)C2CCCN(S(=O)(=O)c3cccc4cccnc34)C2)cc1OC` (stereo not given), the B-score was 4.34 (active).
Regarding `O=C(Nc1ccc(-c2nnc(-c3ccccc3)o2)cc1)C1CCCO1` (stereo not given), the B-score is 0.124.
In the case of `Clc1ccc(CSc2nnc([C@@H]3CCCN3)o2)cc1` it was -0.196; in that of `CCOC(=O)c1c(C)[nH]c(C(=O)NCc2ccccc2OC)c1C`, 0.0421; in that of `CCOC(=O)c1c(NC(=O)CSc2nnc(CN3CCOCC3)n2C)sc2c1CCCC2`, 0.743.
In the case of `Cc1cc2cc(CN(Cc3cccs3)Cc3nnnn3CC3CCCO3)c(=O)[nH]c2cc1C` (stereo not given) it was 6.85 (active); in that of `Cc1ccc(C(c2sc3nc(C)nn3c2O)N2CCN(c3ccccc3)CC2)cc1` (stereo not given), -0.274.
In the case of `COCCNC(=O)C(c1ccc(C)o1)N(Cc1cccs1)C(=O)c1snc(C(N)=O)c1N` (stereo not given) it was 2.74 (active); in that of `Cc1onc(-c2ccccc2Cl)c1C(=O)NCCn1ccc2ccccc21`, -0.0968; in that of `Fc1ccc2[nH]c3c(N4CCSCC4)ncnc3c2c1`, 12.1 (active).
Turning to `COc1ccccc1OCCOc1ccc(/C=N/n2cnnc2)cc1`, the B-score was -1.48.
On to `Cc1ccc(C)n1C(Cc1ccccc1)C(=O)O` (stereo not given), for which the B-score is -0.967.
As to `CCOC(=O)CSc1nc2c(sc(=S)n2CCc2ccccc2)c(=O)n1Cc1ccco1`, the B-score is 7.17 (active).
In the case of `CCOc1cc(N2CCOCC2)c(OCC)cc1NC(=O)COc1cccc2cccnc12` it was 4.8 (active).
`COc1ccc(CCNC(=O)c2ccco2)cc1`: the B-score is 78.9 (active).
In the case of `O=C(Oc1ccc2c(c1)CCC2)N1CCOCC1` it was -0.594; in that of `COc1ccccc1OCCC(=O)OCC(=O)NC(=O)NC(C)(C)C`, -0.0604.
For the compound `CCn1c(CNc2ccc(OC)cc2)nnc1SCC(=O)c1ccc(OC)cc1`, the B-score was 0.245.
In the case of `CCCC(=O)Nc1cccc(-c2cn3ccsc3n2)c1` it was -2.92 (active); in that of `OCCCN1c2ccccc2Nc2nnc(-c3ccccc3)cc21`, 2.37; in that of `COc1ccccc1N1CCN(C(=O)c2cc(-c3ccc(Br)cc3)on2)CC1`, -0.734.
With `O=C(NCc1ccco1)c1cnn2c(C(F)(F)F)cc(-c3ccco3)nc12` the figure was 0.0458.
With `COc1cc(C(=O)Nc2oc(-c3ccccc3)c(-c3ccccc3)c2C#N)cc(OC)c1OC` the figure was 3.33 (active); with `O=C(c1cn(-c2ccccc2)nc1-c1cccnc1)N1CCCCC1`, 0.178.
As for `CCCC(=O)Nc1ccccc1N1CCN(C(=O)c2ccccc2)CC1`, the B-score was 0.545.
In the case of `Cc1ccc2oc(=O)c3cnn(CC(=O)N4CCN(c5ccccn5)CC4)c3c2c1`, the B-score is 7.39 (active).
In the case of `O=C(Nc1cc(N2CCOCC2)ncn1)NC1(C(F)(F)F)Oc2ccc(Cl)cc2O1` (stereo not given) it was 0.249; in that of `COc1ccc2nc(N3CCCC(O)C3)c(C#N)cc2c1` (stereo not given), 15 (active); in that of `Cc1ccc(Cc2nc(-c3cccc(C)c3)no2)cc1`, -0.177.
With `O=C(CNS(=O)(=O)c1ccc(Br)s1)NCc1ccc2c(c1)OCO2`, the B-score is -0.057.
With `CCOC(=O)C1CCCN(Cc2nc(N)nc(Nc3ccc(C)cc3)n2)C1` (stereo not given) the figure was 35.2 (active); with `O=C1c2ccccc2C(Nc2ccc3c(c2)OCCO3)N1Cc1ccco1` (stereo not given), 0.847.
In the case of `CC(=O)N(CN1C(=O)C2CC=CCC2C1=O)c1cccc(Cl)c1` (stereo not given) it was -1.96; in that of `O=C1CCCN1CCCNc1ncnc2c1[nH]c1ccccc12`, -0.55.
As to `CCOC(=O)c1sc(NC(=O)CSc2ncccn2)c(C#N)c1C`, the B-score was 0.288.
With `N#Cc1nc(-c2ccc(OCc3ccccc3)cc2)oc1NCCCN1CCOCC1` the figure was 1.06; with `O=C(CSc1nnc(-c2ccco2)n1Cc1ccccc1)NC(=O)NCc1ccco1`, 2.23 (active); with `O=C(Nc1c(-c2ccccc2)nc2c(Br)cc(Br)cn12)c1ccco1`, 1.35.
In the case of `CCc1ccc(Nc2ncc3c(n2)CC(c2ccco2)CC3=O)cc1` (stereo not given) it was 0.24; in that of `CCCN(CCC)CCNC(=O)c1cc2c(C)nc3ccccc3c2o1`, -0.845; in that of `c1cnn(-c2cc(N3CCOCC3)ncn2)c1`, -2.54 (active).
In the case of `COc1ccc(C(=O)N(Cc2ccc(N(C)C)cc2)C2CCS(=O)(=O)C2)cc1` (stereo not given), the B-score is 0.609.
In the case of `COc1cccc(N2C(=O)C3CCCN3C2c2ccc(F)cc2)c1` (stereo not given) it was -0.0377; in that of `Cc1nnc(SCCCn2c(N3CCCCC3)nc3c2c(=O)[nH]c(=O)n3C)s1`, -0.0644; in that of `CCOC(=O)C1CCCN(C(=O)Cn2ncc3c(=O)oc4ccc(C)cc4c32)C1` (stereo not given), -0.657.
For the compound `Cc1noc(C)c1C(=O)OCC(=O)/C=C1\N(C)c2ccccc2C1(C)C`, the B-score is -1.21.
In the case of `Cc1cc(C)nc(SCc2nnc(SCC(=O)Nc3ncc(C)s3)n2Cc2ccco2)n1` it was 0.0432.
In the case of `CC(C)(C)NC(=O)c1cc(NC(=O)c2ccco2)cc(NC(=O)c2ccco2)c1`, the B-score is 4.57.
With `CC(Nc1nc(N2CCCC2)nc2ccccc12)c1ccccc1` (stereo not given) the figure was 0.0749; with `COC(=O)c1ccc(CSc2ccccc2C)o1`, -0.274; with `CCOc1ccc(NCCC(=O)c2ccc3c(c2)OCO3)cc1`, -0.0168.
In the case of `CCOC(=O)c1ccccc1NC(=O)CC1Nc2ccccc2NC1=O` (stereo not given) it was 14.3 (active).
In the case of `CCC(C)NC(=O)C1CCC(=O)N1Cc1ccc(C)cc1` (stereo not given) it was -0.196.
Take `CCCc1cc(=O)oc2c(C)c(O)c(CN3CCCCC3)cc12`: the B-score was 0.177.
With `CC(NC(=O)CSc1nc2c(cc1C#N)CN(C)CC2)c1ccccc1` (stereo not given) the figure was 6.81 (active); with `COc1ccccc1NC(=O)C1=C(C)NC2=C(C(=O)CCC2)C1c1ccc(C)o1` (stereo not given), -0.692; with `O=C(C1CCC1)N1CCc2cc(S(=O)(=O)NCc3cccnc3)ccc21`, -2.04.
With `O=C(c1ccccc1)N1CCN(C(=O)N2CCCCC2)CC1` the figure was -0.157; with `COc1ccc2oc(=O)c(C(=O)O)cc2c1`, -0.167; with `O=C(Nc1ccc2c(c1)OCCO2)c1ccncc1`, -0.637.
With `CCOc1nc(-c2ccc(OC)cc2)ccc1-c1noc(-c2cc(OC)c(OC)c(OC)c2)n1` the figure was 9.6 (active); with `COc1ccccc1-n1nnnc1S(=O)(=O)Cc1ccc(Cl)cc1`, 0.986; with `CCC(C(=O)NC1CCCC1)N(C(=O)c1snc(C(N)=O)c1N)c1ccc2c(c1)OCCO2` (stereo not given), -0.647.
For the compound `Nc1nnc(SCCN2C(=O)c3ccccc3S2(=O)=O)s1`, the B-score is 1.12.
With `O=C(Nc1cccc(C(=O)N2CCCC2)c1)c1ccccc1` the figure was 0.113.
Turning to `Cc1cc(=O)cc(C)[nH]1`, the B-score is -0.0108.
With `CC1(C)CC(CCC(=O)Nc2ccccc2Cl)C(=O)O1` (stereo not given) the figure was 0.285; with `Cc1ccc(C(=O)COc2cccc(NC(=O)c3ccco3)c2)cc1`, 1.03 (active).
Turning to `O=C(COC(=O)CCc1c[nH]c(=O)[nH]1)Nc1ccccc1Cl`, the B-score was 2.4 (active).
In the case of `CC(=O)NC1CC2CCCC(C1)N2CC(=O)Nc1ccccc1` (stereo not given), the B-score is -1.24.
With `Cc1cc(=O)n2nc(N3CCCC(C(=O)NCCC4=CCCCC4)C3)sc2n1` (stereo not given) the figure was -0.152; with `COc1ccc(C2C(C(=O)N3CCN(c4ccc(OC)cc4)CC3)c3ccccc3C(=O)N2C)cc1` (stereo not given), 4.34 (active); with `CCC(=O)N(Cc1cc2cc(OC)ccc2[nH]c1=O)c1ccccc1C`, -0.55.
In the case of `Cc1ccnc(NC(=O)c2ccc(NC(=O)c3ccco3)cc2)c1` it was 1.71; in that of `CN(C)c1ccc(NC(=O)c2ccncc2)c2ccccc12`, 0.268.
In the case of `Cc1cc(Nc2cccc(F)c2)n2ncnc2n1` it was 1.22.
